Experiment [1] is described as follows: NCI Yeast Anticancer Drug Screen. Data for the rad50 strain (AID 155).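 Further: 0% = growth of vehicle-only cultures of the same strain.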 Particulars: S. cerevisiae rad50 strain growth inhibition; at 50.0 µM; active compounds read high. An outline of the steps: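 Growth of the mutant yeast was measured after compound exposure and referenced to vehicle-treated cultures.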
Experiment [2] can be described thus: NCI Yeast Anticancer Drug Screen. Data for the mec2-1 strain (AID 157). Conditions: S. cerevisiae mec2-1 strain, at 50.0 µM, active compounds read high. An outline of the steps: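 Readout is yeast growth inhibition, normalised to vehicle-treated controls, in the mec2-1 strain exposed to compound.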
Experiment [3] in a line: NCI Yeast Anticancer Drug Screen. Data for the sgs1 mgt1 strain (AID 161).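 Further: 0% = growth of cultures given vehicle only.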 Conditions: S. cerevisiae sgs1 mgt1 strain, at 50.0 µM, active compounds read high. The essentials: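 Compounds are added to genetically altered yeast, and growth is compared with cultures given vehicle alone to give percent inhibition.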
A short description of experiment [4]: NCI Yeast Anticancer Drug Screen. Data for the cln2 rad14 strain (AID 165).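 Further: 0% = growth equal to vehicle treated cultures.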 Conditions: S. cerevisiae cln2 rad14 strain, at 50.0 µM, active compounds read high. The essentials: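 Relative to vehicle controls, growth inhibition of compound-treated cln2 rad14 yeast was recorded.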
Experiment [5] is described as follows: NCI Yeast Anticancer Drug Screen. Data for the bub3 strain (AID 167). Particulars: S. cerevisiae bub3 mutant strain, at 50.0 µM, active compounds read high. The essentials:
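Whole-cell yeast assay. The mutant strain was incubated with compounds, and growth inhibition was determined by comparison with vehicle-treated cells.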

Experiment [6] is described as follows: NCI Yeast Anticancer Drug Screen. Data for the mlh1 rad18 strain (AID 175). Particulars: S. cerevisiae mlh1 rad18 strain growth inhibition; at 50.0 µM; active compounds read high. An outline of the steps:
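Test agents were incubated with a yeast strain of defined genotype (DNA damage repair defect). Inhibition of growth was derived by comparison with vehicle-exposed cultures.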

The panel holds about 79,000 compounds, 15% with a hit somewhere; the sample as a whole holds those more often. Values without a mark were called inactive. The source made the active and inactive calls. No stated cut-off is given here; in the data, active means growth inhibition above about 70%; inactive means the rest.

Regarding `CCC(C(C)C)C1NC1C(C)C1CCC2C3CC=C4CC(OC(C)=O)CCC4(C)C3CCC12C` (configuration not stated), the growth inhibition was 95.8% (active) in experiment [1]; 99.2% (active) in experiment [2]; 99.1% (active) in experiment [3]; 98.3% (active) in experiment [4]; 98.6% (active) in experiment [5]; 98.7% (active) in experiment [6].
Turning to `O=C(O)CCCC(=O)CCCC(=O)O`, the growth inhibition is 0.3% in experiment [1]; 4.35% in experiment [2]; 22.9% in experiment [3]; 7.45% in experiment [4]; 24.6% in experiment [5]; 21.4% in experiment [6].
Regarding `CC(C)OP(=O)(OC(C)C)/C(C#N)=C/c1ccco1`, the growth inhibition was -23.9% in experiment [1]; -51% in experiment [2]; -23.6% in experiment [3]; -32.2% in experiment [4]; -20.1% in experiment [5]; -31.9% in experiment [6].
Regarding `CC(=O)CC(C)=O.CC(=O)CC(C)=O.[Co]`, the growth inhibition is -31.9% in experiment [1]; -41% in experiment [2]; -8% in experiment [3]; -133% in experiment [4]; -52.3% in experiment [5]; 0.7% in experiment [6].
As to `N.N.NC(CS)C(=O)[O-].NC(CS)C(=O)[O-].[Pt+4]` (configuration not stated), the growth inhibition in experiment [1] is 15%; in experiment [2] it was -4%; in experiment [3] it was 3.25%; in experiment [4], -21.6%; in experiment [5], -12.8%; in experiment [6], 15.4%.
As to `O=C(O)C(Cl)C(=O)O`, the growth inhibition in experiment [1] was -4.4%; in experiment [2], -7.8%; in experiment [3], 9%; in experiment [4], -26.4%; in experiment [5], -0.35%; in experiment [6], -13.9%.
On to `ClCCN(CCCl)c1ccc(/C=N\N=C\c2ccncc2)cc1`, for which the growth inhibition in experiment [1] was 4.35%; in experiment [2], -3.95%; in experiment [3] it was 6.15%; in experiment [4] it was -8.5%; in experiment [5], 0.95%; in experiment [6], -1.8%.
Regarding `N.N.N.N.N.NC(=O)c1nn[n-]n1.[Cl-].[Co+3]`, the growth inhibition was -27.2% in experiment [1]; -3% in experiment [2]; -9.45% in experiment [3]; 0% in experiment [4]; -27.3% in experiment [5]; -17.1% in experiment [6].
Consider `O=S(=O)(F)c1cc(Cl)c(O)c(S(=O)(=O)F)c1`, for which the growth inhibition in experiment [1] was 10.1%; in experiment [2] it was 6.25%; in experiment [3], 5.8%; in experiment [4], 3.65%; in experiment [5] it was -2.75%; in experiment [6] it was 10.1%.
As to `CC(=O)c1ccccc1N=Nc1ccc(N(CCCl)CCCl)cc1C`, the growth inhibition in experiment [1] was 13.5%; in experiment [2], 19.7%; in experiment [3], 12.9%; in experiment [4] it was 0.95%; in experiment [5], 20.5%; in experiment [6], 31.4%.
As to `O=C(O)C(=O)O.[Co].[NH-]CC[NH-].[NH-]CC[NH-]`, the growth inhibition in experiment [1] is 4.9%; in experiment [2], 13.4%; in experiment [3] it was 6.65%; in experiment [4], -12.8%; in experiment [5] it was 22.4%; in experiment [6], 12.8%.
On to `CC(C)N(C(C)C)[PH+]1O[PH+](N(C(C)C)C(C)C)O[PH+](N(C(C)C)C(C)C)O[PH+](N(C(C)C)C(C)C)O[PH+](N(C(C)C)C(C)C)O1.[C-]#[O+].[C-]#[O+].[C-]#[O+].[C-]#[O+].[C-]#[O+].[C-]#[O+].[C-]#[O+].[Cr].[Cr]` (configuration not stated), for which the growth inhibition in experiment [1] is 17.7%; in experiment [2], -5.45%; in experiment [3] it was -14.5%; in experiment [4], -0.75%; in experiment [5] it was 2.8%; in experiment [6] it was -3.8%.
With `CC(C)OP(=O)(NC(=S)c1ccccc1)OC(C)C`, the growth inhibition in experiment [1] is 19.1%; in experiment [2], 21%; in experiment [3] it was 36.4%; in experiment [4], 11.4%; in experiment [5], 13.8%; in experiment [6], 13.9%.
With `O=P(Oc1ccccc1)(Oc1ccccc1)Oc1c(Cl)c(Cl)c(O)c(Cl)c1Cl`, the growth inhibition in experiment [1] is 23.6%; in experiment [2] it was 10%; in experiment [3], 38.9%; in experiment [4] it was 19.1%; in experiment [5], -16.4%; in experiment [6] it was 2.35%.
`c1ccc(-c2cc(-c3ccccc3)c(OOc3c(-c4ccccc4)cc(-c4ccccc4)cc3-c3ccccc3)c(-c3ccccc3)c2)cc1`: the growth inhibition is -6.7% in experiment [1]; -0.7% in experiment [2]; -0.95% in experiment [3]; -27.9% in experiment [4]; -10% in experiment [5]; 16.6% in experiment [6].
With `CN(C)C1(c2ccc3ccccc3c2)CSC1`, the growth inhibition in experiment [1] is -0.4%; in experiment [2], -16.6%; in experiment [3] it was 0.55%; in experiment [4], -16.2%; in experiment [5], -29.8%; in experiment [6] it was 2.25%.
Consider `C#CC(C)N1CCC2(CC1)C(=O)NCN2c1ccccc1` (configuration not stated), for which the growth inhibition in experiment [1] is -19.3%; in experiment [2] it was -6.1%; in experiment [3], -15.7%; in experiment [4], -2.85%; in experiment [5], -4.05%; in experiment [6], 0.65%.
Turning to `O=c1cc(CCl)occ1O`, the growth inhibition in experiment [1] was 7.35%; in experiment [2], 19.5%; in experiment [3] it was 20.6%; in experiment [4], -5.75%; in experiment [5], 16.1%; in experiment [6] it was 15.1%.
Regarding `CCN(CC)P(=O)(N1CC1(C)C)N1CC1(C)C` (configuration not stated), the growth inhibition in experiment [1] is 1.85%; in experiment [2], 0.75%; in experiment [3], 1.4%; in experiment [4], 2.35%; in experiment [5] it was -4.6%; in experiment [6], 1.35%.
With `O=C(/C=C/c1ccccc1)CCC1C(=O)NC(=S)NC1=O`, the growth inhibition in experiment [1] is -4.05%; in experiment [2] it was 3.35%; in experiment [3] it was 27.2%; in experiment [4] it was 0.4%; in experiment [5] it was -17.1%; in experiment [6], -34.5%.
Take `CCC[CH2][Sn]([CH2]CCC)[CH2]CCC.CCC[CH2][Sn]([CH2]CCC)[CH2]CCC`: the growth inhibition in experiment [1] was 99.4% (active); in experiment [2] it was 99.7% (active); in experiment [3] it was 99.7% (active); in experiment [4] it was 99.5% (active); in experiment [5], 99.7% (active); in experiment [6], 99.2% (active).
On to `CC(=O)Nc1cccc([As]=O)c1` (configuration not stated), for which the growth inhibition was 11.5% in experiment [1]; 2.75% in experiment [2]; 9.95% in experiment [3]; 7.6% in experiment [4]; -10.8% in experiment [5]; 19.1% in experiment [6].
In the case of `CO[C@@]12[C@H](COC(N)=O)C3=C(C(=O)C(C)=C(NCCO)C3=O)N1C[C@@H]1N[C@@H]12`, the growth inhibition in experiment [1] is 3.75%; in experiment [2] it was -27.1%; in experiment [3], 21.1%; in experiment [4], -0.4%; in experiment [5], 7.35%; in experiment [6] it was -7.45%.
For the molecule `CN(C)C(=O)c1nnsc1NN=O`, the growth inhibition in experiment [1] is 32%; in experiment [2], 33.7%; in experiment [3], -35.1%; in experiment [4] it was 8.35%; in experiment [5], -14.4%; in experiment [6], 9.35%.
With `CC(=O)Nc1ccc(Cl)cc1`, the growth inhibition in experiment [1] is -20.4%; in experiment [2], -7.15%; in experiment [3] it was -18.1%; in experiment [4] it was 1.7%; in experiment [5], 9.45%; in experiment [6] it was -1.9%.
Turning to `COP(=O)(OC)C1(c2ccccc2)C2C3CCC(C3)C21` (configuration not stated), the growth inhibition in experiment [1] is 1.75%; in experiment [2] it was 21.7%; in experiment [3], 2.65%; in experiment [4] it was -7%; in experiment [5] it was 14.8%; in experiment [6], 17.8%.
In the case of `O=C(CCl)Oc1ccccc1`, the growth inhibition in experiment [1] is -47.1%; in experiment [2], -33.5%; in experiment [3], -27.1%; in experiment [4] it was -10.8%; in experiment [5], -59.5%; in experiment [6], -28.1%.
On to `CC(=O)[CH-]C(C)=O.CC(=O)[CH-]C(C)=O.CC(=O)[CH-]C(C)=O.CCC(=O)O.[Zn+2].[Zn]`, for which the growth inhibition was -20.9% in experiment [1]; -9.35% in experiment [2]; -18.4% in experiment [3]; -38% in experiment [4]; -0.15% in experiment [5]; -26.3% in experiment [6].
For `c1ccc(C(c2ccccc2)C2CCNCC2)cc1`, the growth inhibition in experiment [1] is 29.1%; in experiment [2] it was 6.8%; in experiment [3], 3.2%; in experiment [4], 16.2%; in experiment [5] it was 32.6%; in experiment [6], 2.85%.
As to `COc1cc([As](=O)(O)O)c(OC)cc1N`, the growth inhibition in experiment [1] is -9.7%; in experiment [2], 6.6%; in experiment [3], -0.9%; in experiment [4], -55.7%; in experiment [5] it was 5.5%; in experiment [6], -17.1%.
For `O=C1NC(=O)C(C(=O)C(=O)Nc2cccc(C(F)(F)F)c2)C(=O)N1`, the growth inhibition was -17.7% in experiment [1]; 0.1% in experiment [2]; -44.7% in experiment [3]; -1.75% in experiment [4]; -31% in experiment [5]; -40.9% in experiment [6].
For the molecule `CCCC[N+]1(C)CCC(OC(=O)C(O)(c2ccccc2)C2CCCC2)C1` (configuration not stated), the growth inhibition in experiment [1] is 15.6%; in experiment [2], 5.25%; in experiment [3], 5.3%; in experiment [4], -32.8%; in experiment [5] it was -6.3%; in experiment [6], -5.5%.
As for `O=[N+]([O-])c1ccc(O)c(C=NCCN=Cc2cc([N+](=O)[O-])ccc2O)c1.[Zn+2]`, the growth inhibition in experiment [1] is 15.4%; in experiment [2], 7%; in experiment [3], -6.05%; in experiment [4] it was -15.8%; in experiment [5], 1.1%; in experiment [6], 23.4%.
Regarding `Oc1ccccc1C1NCCc2[nH]cnc21` (configuration not stated), the growth inhibition was 39% in experiment [1]; 11.3% in experiment [2]; 14.4% in experiment [3]; 30.8% in experiment [4]; 4.15% in experiment [5]; 7.9% in experiment [6].
For `O/N=C(/C(=N/O)c1ccccc1)c1ccccc1.O/N=C(/C(=N/O)c1ccccc1)c1ccccc1.[Ni]`, the growth inhibition was -10.2% in experiment [1]; -6.5% in experiment [2]; 5.05% in experiment [3]; -21.8% in experiment [4]; 2.15% in experiment [5]; -14.8% in experiment [6].
Take `NC1=Nc2ccccc2Sc2ccccc21`: the growth inhibition is -19.2% in experiment [1]; -38.8% in experiment [2]; -44.5% in experiment [3]; 2.5% in experiment [4]; -23.5% in experiment [5]; -33.8% in experiment [6].
As for `c1ccc(-c2csc3[nH]c4ccccc4[n+]23)cc1`, the growth inhibition in experiment [1] was 19.4%; in experiment [2], 5.6%; in experiment [3] it was 8.35%; in experiment [4], 5.7%; in experiment [5], 5.25%; in experiment [6], 6.35%.
